SARS 3CLpro inh: SARS-CoV 3CLpro protease inhibitors, primary screen, biochemical, quenched FRET; Replicase polyprotein 1ab (Severe acute respiratory syndrome coronavirus), P0C6X7; recombinant SARS-CoV 3CLpro, quenched FRET peptide cleavage; inhibition, % at 6 µM; 290,000 compounds, 0.14% hits; in the data active means inhibition above about 12%
CCHF vOTU inh: CCHFV vOTU protease inhibitors, primary screen, biochemical, Pep-AMC substrate, fluorescence; Crimean-Congo hemorrhagic fever virus L polyprotein viral ovarian tumor (vOTU) protease …; inhibition, % at 11.5 µM; 370,000 compounds, 0.55% hits; in the data active means inhibition above about 30%; further: 0% = vehicle wells with enzyme and 100% = no enzyme wells
ugtP null kill: growth inhibition of ugtP-null S. aureus, primary screen, RN4220 ugtP deletion, OD600 | 16 h | growth inhibition, % (concentration not given with the values) | 330,000 compounds, 0.54% hits; in the data active means growth inhibition above about 68%;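 further: plate controls were untreated wells for no effect and antibiotic for full effect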
Mtb bLac sens: beta-lactam sensitization of Mtb H37Rv, H37Rv. M. tuberculosis H37Rv growth with meropenem, percent inhibition. inhibition, % at 25 µM. 330,000 compounds, 0.27% hits; call rule not given here;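 further: growth measured after seven days incubation then overnight dye step; 0% = bacteria only wells and 100% = bacteria with antibiotic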
MazF activator: activators of E. coli MazEF toxin-antitoxin RNase, primary screen, biochemical, fluorescence, uHTS | Endoribonuclease toxin MazF (Escherichia coli (strain K12)), P0AE70 | 350,000 compounds, 0.32% hits | activation, % at 20 µM | FAM/BHQ RNA-DNA oligo cleavage fluorescence, 5 h | AID 504720, 2011; in the data active means activation above about 50%
Target sequence (P0AE70 whole entry, looked up): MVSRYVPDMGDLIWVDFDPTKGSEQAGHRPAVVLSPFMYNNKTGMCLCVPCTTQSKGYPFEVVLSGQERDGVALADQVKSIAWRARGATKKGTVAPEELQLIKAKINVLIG
RN4220 kill: growth inhibition of S. aureus RN4220, primary screen, OD600 | 16 h | inhibition, % (no concentration beside the values) | 330,000 compounds, 0.33% hits; in the data active means inhibition above about 85%;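 further: plate controls were untreated cells for no effect and reference antibiotic for full effect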
The depositor's hits bear a star; ? = inconclusive; . = no result shown. A selection: hits, their analogues and other compounds. The true share with any hit is near 1.3%.

SMILES	SARS 3CLpro inh	CCHF vOTU inh	ugtP null kill	Mtb bLac sens	MazF activator	RN4220 kill
COc1cc(NCc2ccccc2)c2ncn(C(C)C)c2c1	.	10	4	9	7	5
COc1cc(C=NNC(=O)c2ccccc2)ccc1OS(=O)(=O)c1ccccc1	.	.	90*	.	.	-3
O=c1oc2ccccc2c(O)c1Cc1cc(Cl)c2cccnc2c1O	7	0	98*	4	-5	94*
COc1ccc(C(=O)NCCS(=O)(=O)N2CCCCCC2)cc1	.	-4	9	-11	4	3
CN1/C(=C\C=NO)C(C)(C)c2ccccc21	.	.	-5	.	.	9
Nc1nc(N(Cc2ccccc2)Cc2ccccc2)nc(C(F)(F)F)n1	.	11	98*	12	-2	7
CCN1C(=Cc2ccc3ccccc3[n+]2CC)C=Cc2ccccc21	.	.	100*	.	.	100*
CSc1ccc(C=NNC(=O)c2ccc(-n3cnnn3)cc2)cc1	.	.	3	.	.	2
O=C(O)c1ccccc1NS(=O)(=O)c1ccc(NN=Cc2ccccc2F)c([N+](=O)[O-])c1	.	17	92*	-3	-34	5
CCOc1ccc(N=C2NC(=O)S/C2=C\c2ccc(N(C)C)cc2)cc1	2	-5	15	0	17	12
Nc1nc(N)c2cc(Sc3ccc4ccccc4c3)ccc2n1	3	5	99*	99	30	100*
OC(Cn1c2ccccc2c2ccccc21)C[n+]1cccc2ccccc21 (configuration not stated)	1	-2	-19	-1	51*	-6
CCC(=NNc1ccc([N+](=O)[O-])cc1)c1ccccc1	.	.	-8	.	.	-11
O=C1C=C(c2ccccc2)C[C@H](c2cccs2)[C@H]1n1nnc([N+](=O)[O-])n1	1	0	100*	100	6	59
Cc1ccc(C)c2c1[nH]c1ccc([N+](=O)[O-])cc12	2	17	84*	4	4	80
CCOC(=O)C1=C(c2ccccc2)c2ccccc2OC1C(=O)OCC (configuration not stated)	.	3	89*	.	3	4
CCN1C(=O)/C(=C2/C=Cc3ccccc3N2C)OC1=S	1	-3	4	2	113*	8
Cc1ccc2c(c1)=N/C(=N\c1[nH]c(O)c3ccccc13)N=2	.	11	.	.	58*	.
[O-][n+]1cccc2cccc(O)c21	.	0	1	.	6	5
C=CC1=C(C(=O)O)N2C(=O)C(NC(=O)C(=NOCC(=O)O)c3csc(N)n3)C2SC1 (configuration not stated)	.	.	99*	.	.	93*
O=[N+]([O-])c1cccc(C(=Nc2ccccc2)NO)c1	1	13	1	9	4	5
Cc1onc(-c2ccccc2)c1C(=O)N/N=C/c1ccc([N+](=O)[O-])c(O)c1	-5	5	.	10	2	.
CC(C)C1C(=NO)CC(c2ccccc2)NC1c1ccccc1 (configuration not stated)	.	.	6	.	.	1
CN1CCC(Oc2ccc(Sc3ccccc3)cc2)CC1	4	-14	94*	3	11	-1
c1ccc(-c2ccc3[nH]ccc3c2)cc1	.	5	14	2	6	-3
SMILES	SARS 3CLpro inh	CCHF vOTU inh	ugtP null kill	Mtb bLac sens	MazF activator	RN4220 kill
COC(=O)c1c[nH]c2c1-c1cc(C(=O)OCc3ccccc3)n(S(=O)(=O)c3ccc(C)cc3)c1C(=O)C2=O	.	18	.	.	75*	.
COc1ccc(C(=O)Nc2nnc(C)s2)cc1S(=O)(=O)N1CCOCC1	.	6	-6	0	1	-2
CCOc1cc(C=NNC(=O)COc2ccc(C)cc2)ccc1OC(=O)c1cccs1	.	.	-22	.	.	-9
Cc1nn(-c2cc(C)c3ccccc3n2)c2c1C1C(C2)C1(C)C (configuration not stated)	-2	-1	83*	11	0	-3
Cc1cccc(/C=C(\C#N)C(=O)Nc2ccccn2)c1	-6	7	.	-5	-16	.
COC(=O)c1ccc(-c2ccco2)n1Cc1cccc(C)c1	-2	-4	94*	?	-3	-3
C#CCN1C(=O)S/C(=C\c2ccc(N3CCOCC3)cc2C)C1=O	-11	-6	4	2	310*	9
Cc1nc(Nc2nc(CSc3nc4ccccc4[nH]3)cc(=O)[nH]2)nc2ccccc12	2	6	.	-1	-70	.
CC(C)(C)NN=C1CC(c2ccccc2)Oc2ccccc21 (configuration not stated)	.	.	94*	.	.	-8
CCCCN1C(=O)/C(=C2/Sc3ccc(OC)cc3N2CC)SC1=S	3	.	5	-4	71*	-1
C[CH2][Hg][S]c1ccccc1C(=O)O	.	-1	98*	100	-12	100*
N=c1c[n+](C2CCCCC2)[n-]o1	4	-11	13	2	8	5
Cc1ccc(S(=O)(=O)Oc2ccc(C=N/N=C3/NC(=O)C(CC(=O)O)S3)cc2)cc1[N+](=O)[O-] (configuration not stated)	.	.	2	.	.	2
CCCCCn1c(=O)c(C(=O)Nc2nc3ccccc3[nH]2)c(O)c2ccccc21	2	1	101*	99	-3	83
CNC(=O)N(O)C1N(N=Cc2ccccc2F)C(=S)SC1(C)C (configuration not stated)	.	.	-4	.	.	1
CCn1nc(-c2cccs2)nc2c(=O)n(C)c(=O)nc1-2	.	.	100*	.	-2	99*
CC(C)(C)OC(=O)N1CCN(C(=O)C(Cc2ccc(O)cc2)n2cc(CCO)nn2)CC1 (configuration not stated)	.	.	0	.	.	7
Cc1cc(C)nc(NN=Cc2ccccc2OCc2ccc(Br)cc2)n1	.	.	13	.	.	7
CC(C)OC(=O)c1cc2c(=O)[nH]c(C(Cl)(Cl)Cl)nc2o1	1	2	87*	-3	-19	92*
CC(=O)OC1CC2C(C)=CC3OC(=O)C(C)C3CC2[C@]1(C)O (some centres not stated)	.	.	-1	.	.	8
CCN(C(=S)Nc1cccnc1)c1ccccc1	-5	4	8	-4	11	15
CC(=O)Oc1cc2cccc(OC(C)=O)c(=O)c2c(OC(C)=O)c1OC(C)=O	-2	.	3	0	214*	20
O=S1(=O)CCOCC(Cc2ccccc2)N1Cc1ccccc1Br (configuration not stated)	.	.	30	.	.	18
O=C1C=C(c2cccc(CO)c2)CC(c2ccc3c(c2)OCO3)C1 (configuration not stated)	.	.	-11	.	.	5
CCCNC(=O)Cn1c(=O)/c(=C\c2ccc(-c3cccc([N+](=O)[O-])c3)o2)s/c1=C\C(=O)C(C)(C)C	-1	-12	.	2	175*	.

Screening data deposited in PubChem by several laboratories.
